Screening results: PubChem, National Center for Advancing Translational Sciences (NCATS)
TDP1 cell CPT: DT40-hTDP1 cell growth loss with CPT | chicken DT40 Tdp1-/-;hTDP1 cells + 20 nM CPT, ATP luminescence, 48 h | Potency, µM (highest dose often 46.2 µM), most hits filed as inhibitors | 12% of 420,000 active | AID 686979; further: nearly all actives have a fitted effect of over 55% in size
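Chicken DT40 Tdp1-/- cells complemented with human TDP1, 400 cells/well, exposed to compounds plus 20 nM camptothecin for at least 48 h at 37 C; viability read as ATP content by CellTiter-Glo luminescence.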
TGFb SMAD3 inh: TGF-b pathway inhibition. HepG2 CAGA-GFP TGF-b/SMAD3 reporter, GFP fluorescence, 18 h; TGF-beta stimulated, 500 pg/mL final. Potency, µM (doses to about 46.1 µM), usual class: inhibitors. 1.2% of 410,000 active; further: nearly all actives have a fitted effect of over 65% in size
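HEPG2 CAGA-GFP, 1000 cells/well; 2 h settle, 37 C; cpd via pin tool; TGF-b 500 pg/mL final; 18 h, 37 C; GFP imaging ex488/em500-530; %Activity normalised to -TGF-b and +DMSO controls; CRC fit, curve class.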
IL1B secr inh: inflammasome signaling inhibition, IL-1 beta readout. activity change, % at 57.5 µM. THP-1 LPS/ATP IL-1B secretion, AlphaLISA, 16 h; stronger effect = lower value. 4.7% of 360,000 active; in the data active means activity change below about -50%; inconclusive means mostly about -30% to -49%
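Secreted IL-1B measured by AlphaLISA bead assay after 16 h compound exposure of THP-1 cells; compounds (final up to 57.5 uM) added 1 h before LPS (250 ng/mL) and ATP (1.25 mM) stimulation; lower signal means less secretion.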
TDP1 inh: TDP1 (human) enzyme inhibition | Q9NUW8 | recombinant TDP1, AlphaScreen DNA substrate cleavage | Potency, µM (doses to about 130 µM), most hits filed as inhibitors | 0.28% of 350,000 active | AID 485290; further: nearly all actives have a fitted effect of over 40% in size
Target sequence (Q9NUW8 whole entry, looked up): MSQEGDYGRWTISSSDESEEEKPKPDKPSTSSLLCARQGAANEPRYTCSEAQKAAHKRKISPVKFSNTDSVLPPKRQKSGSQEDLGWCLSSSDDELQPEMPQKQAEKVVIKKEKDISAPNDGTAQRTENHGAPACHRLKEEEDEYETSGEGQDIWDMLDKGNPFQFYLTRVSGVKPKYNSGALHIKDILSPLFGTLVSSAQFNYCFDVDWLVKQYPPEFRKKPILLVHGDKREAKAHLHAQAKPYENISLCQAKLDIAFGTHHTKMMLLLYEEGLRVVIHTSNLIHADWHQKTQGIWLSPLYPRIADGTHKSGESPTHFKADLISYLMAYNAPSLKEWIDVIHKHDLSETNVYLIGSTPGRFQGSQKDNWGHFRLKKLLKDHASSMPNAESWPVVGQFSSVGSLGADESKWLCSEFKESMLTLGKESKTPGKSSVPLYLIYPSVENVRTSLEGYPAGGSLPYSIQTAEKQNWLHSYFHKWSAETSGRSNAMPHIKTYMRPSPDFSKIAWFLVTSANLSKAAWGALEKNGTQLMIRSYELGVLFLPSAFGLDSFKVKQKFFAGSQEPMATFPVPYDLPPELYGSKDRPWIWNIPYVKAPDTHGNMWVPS
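Here, a 5' biotin and 3' phosphotyrosine-FITC DNA oligonucleotide reports Tdp1 activity: intact substrate bridges AlphaScreen beads, while cleavage leaves a 3' phosphate and drops signal. All incubations at room temperature.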
HepG2 viability: HepG2 cytotoxicity, counter-screen for TGF-b inhibitors | HepG2 CAGA-GFP viability, ATP luminescence, 18 h | Potency, µM (highest dose often 46.1 µM), most hits filed as cytotoxic | 0.76% of 410,000 active
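HepG2 CAGA-GFP cells (1000/well, DMEM with 1% FBS) received compound, then TGF-beta at 500 pg/mL final, and were incubated 18 hours at 37 degrees C. Viability was read by CellTiter-Glo luminescence. Media-only wells were set as complete cell-killing and DMSO as no toxicity.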
TDP1 cell noCPT: qHTS for Inhibitors of human tyrosyl-DNA phosphodiesterase 1 (TDP1): qHTS in cells in absence of CPT | DT40 Tdp1-/- hTDP1 cells, no CPT, ATP luminescence, 48 h | Potency, µM (doses to about 46.2 µM), actives largely listed as inhibitors | 15% of 420,000 active; further: nearly all actives have a fitted effect of over 55% in size
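Chicken DT40 Tdp1-/- cells stably complemented with human TDP1 were seeded at 400 cells/well with DMSO in place of 20 nM camptothecin. After compound pinning, cells grew at least 48 hr at 37 °C; viability read by CellTiter-Glo luminescence.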
Hits are given with their value; [ ] = another dose, or the depositor's remark. Compounds with a hit are over-represented: about 18% of the library has one in this group of screens. Unless noted, the call rests on the fitted dose curve; in most records, active means well fitted curve in the direction sought with a large enough effect; inconclusive means small, poorly fitted or top-dose-only effect, or another doubt; inactive means no such curve, though single readings can be large; an effect the other way counts as inactive or inconclusive.

CCN(CC)C(=O)c1ccc(C(=O)c2c(C)cc(C)cc2C)cc1 was read as TDP1 cell CPT 18µM, TGFb SMAD3 inh inconclusive, IL1B secr inh inactive, TDP1 inh inactive, HepG2 viability inactive and TDP1 cell noCPT 21µM.
O=C(OCn1ncc(Br)c(Br)c1=O)c1ccc(F)cc1 was read as TDP1 cell CPT 1µM, TGFb SMAD3 inh 11µM, IL1B secr inh -97, TDP1 inh inactive, HepG2 viability 10µM and TDP1 cell noCPT 1µM.
COc1ccc2oc(-c3ccccc3)c(C(=O)N3CCOCC3)c2c1 was read as TDP1 cell CPT 16µM, TGFb SMAD3 inh inactive, IL1B secr inh inactive, TDP1 inh inactive, HepG2 viability inactive and TDP1 cell noCPT 13µM.
`Cc1ccc2nc(NC(=O)C3CCN(c4ncnc5sc(C)c(C)c45)CC3)sc2c1` gave TDP1 cell CPT 13µM, TGFb SMAD3 inh inactive, IL1B secr inh inactive, TDP1 inh inactive, HepG2 viability inactive and TDP1 cell noCPT inconclusive.
C=CCN(CC=C)C(=S)NC(=O)/C=C/c1ccc(OC)cc1 was read as TDP1 cell CPT inactive, TGFb SMAD3 inh inconclusive, IL1B secr inh inactive, TDP1 inh inactive, HepG2 viability inactive and TDP1 cell noCPT inactive.
For COc1ccc(-c2oc3ncn4nc(COc5ccccc5C)nc4c3c2-c2ccc(OC)cc2)cc1 the results were TDP1 cell CPT inactive, TGFb SMAD3 inh inactive, TDP1 inh inactive[2.28 µM], HepG2 viability inactive and TDP1 cell noCPT inactive.
`Fc1cccc(Cc2c(-c3cccc(Br)c3)nc3c(Cl)cc(C(F)(F)F)cn23)c1` gave TDP1 cell CPT inactive, TGFb SMAD3 inh inactive, IL1B secr inh inactive, HepG2 viability inactive and TDP1 cell noCPT inactive.
For O=C(Cc1c[nH]c2ccccc12)NCC(=O)Nc1ccc(F)c(F)c1F the results were TDP1 cell CPT inactive, TGFb SMAD3 inh inactive, IL1B secr inh inactive, TDP1 inh inactive, HepG2 viability inactive and TDP1 cell noCPT inactive.
For CCOC(=O)CN1C(=O)C(=O)c2cccc(C)c21 the results were TDP1 cell CPT inconclusive, TGFb SMAD3 inh inactive, IL1B secr inh inactive, TDP1 inh inactive, HepG2 viability inactive and TDP1 cell noCPT inconclusive.
For Clc1ccc(SCCOCCN2CCCCC2)cc1 the results were TDP1 cell CPT inconclusive, TGFb SMAD3 inh inactive, IL1B secr inh inactive, TDP1 inh inactive, HepG2 viability inactive and TDP1 cell noCPT 16µM.
Cc1ccccc1-c1cc(C(=O)NCc2ccco2)nn1CC1CC(c2cccc([N+](=O)[O-])c2)=NO1 (stereo not given) was read as TDP1 cell CPT 16.4µM, TGFb SMAD3 inh inactive, IL1B secr inh inactive, TDP1 inh inactive, HepG2 viability inactive and TDP1 cell noCPT inconclusive.
`COc1ccc(O)c(/C=N/NC(=S)Nc2cccc(S(=O)(=O)N(C)C)c2)c1` gave TDP1 cell CPT 6.5µM, TGFb SMAD3 inh inconclusive, IL1B secr inh -63, TDP1 inh inactive, HepG2 viability inactive and TDP1 cell noCPT 6.5µM.
Screening C/C=C/c1ccc(OCCCCN2CC(C)CC(C)C2)c(OC)c1 (stereo not given) returned TDP1 cell CPT inconclusive, TGFb SMAD3 inh inactive, IL1B secr inh -70, TDP1 inh inactive, HepG2 viability inactive and TDP1 cell noCPT inconclusive.
For CC1CCCC(NC(=O)CSC2CCCCC2)C1C (stereo not given) the results were TDP1 cell CPT inconclusive, TGFb SMAD3 inh inactive, IL1B secr inh inconclusive, TDP1 inh inactive, HepG2 viability inactive and TDP1 cell noCPT inconclusive.
Screening O=C1c2cccc3c([N+](=O)[O-])ccc(c23)C(=O)N1c1ccccn1 returned TDP1 cell CPT 3.7µM, TGFb SMAD3 inh inactive, IL1B secr inh -114, TDP1 inh inactive, HepG2 viability inactive and TDP1 cell noCPT 2.9µM.
For CCc1nnc(NC(=O)CCC(=O)NC2CCCC2)s1 the results were TDP1 cell CPT inactive, TGFb SMAD3 inh inactive, IL1B secr inh inactive, TDP1 inh inactive, HepG2 viability inactive and TDP1 cell noCPT inactive.
For C[C@@H]1NC(=O)N(CCCn2ccnc2)C1=O the results were TDP1 cell CPT inactive, TGFb SMAD3 inh inactive, IL1B secr inh inactive, HepG2 viability inactive and TDP1 cell noCPT inactive.
Screening CCCCNC(=O)C1CCN(Cc2nc(-c3ccc(OC)c(OC)c3)oc2C)CC1 returned TDP1 cell CPT inactive, TGFb SMAD3 inh inactive, TDP1 inh inactive, HepG2 viability inactive and TDP1 cell noCPT inactive.
Screening COc1ccc2c(=O)c3c(=O)n(CCc4ccccc4)c(C(C)C)nc3oc2c1 returned TDP1 cell CPT 25.9µM, TGFb SMAD3 inh inactive, IL1B secr inh inactive, TDP1 inh inactive, HepG2 viability inactive and TDP1 cell noCPT 14.6µM.
For CC(/C=C/c1ccccc1)=N/NC(=O)c1cccc(Br)c1 the results were TDP1 cell CPT inconclusive, TGFb SMAD3 inh inactive, IL1B secr inh inactive, TDP1 inh inactive, HepG2 viability inactive and TDP1 cell noCPT 23µM.
COC(=O)c1ccc(NC(=O)CSc2ccc(-c3cccs3)nn2)cc1 was read as TDP1 cell CPT inactive, TGFb SMAD3 inh inactive, TDP1 inh inactive, HepG2 viability inactive and TDP1 cell noCPT inactive.
CCc1c(C)sc2c1CCN(C(=O)Nc1cc(Cl)c(OC)cc1OC)C2c1ccccc1 (stereo not given) was read as TDP1 cell CPT inconclusive, TGFb SMAD3 inh inactive, TDP1 inh inactive, HepG2 viability inactive and TDP1 cell noCPT 26µM.
Screening CC(/C=C/c1ccccc1F)=N\NC(=O)c1ccc(Cl)cc1 returned TDP1 cell CPT 15µM, TGFb SMAD3 inh inactive, IL1B secr inh inactive, TDP1 inh inactive, HepG2 viability inactive and TDP1 cell noCPT 15µM.
Screening Cc1ccccc1NCc1ccc([N+](=O)[O-])s1 returned TDP1 cell CPT inactive, TGFb SMAD3 inh inactive, IL1B secr inh inactive, HepG2 viability inactive and TDP1 cell noCPT inactive.
Screening C=CCN(CC=C)C(=S)NC(=O)c1ccc(OC)cc1 returned TDP1 cell CPT 14.6µM, TGFb SMAD3 inh inactive, IL1B secr inh inactive, TDP1 inh inactive, HepG2 viability inactive and TDP1 cell noCPT 5.17µM.
Screening COc1cccc(-c2cc(C(=O)NC3CCCC3)c3ccccc3n2)c1 returned TDP1 cell CPT inconclusive, TGFb SMAD3 inh inactive, IL1B secr inh inactive, HepG2 viability inactive and TDP1 cell noCPT inconclusive.
Screening CCOc1ccccc1C1C(C(=O)Nc2ccccc2OC)=C(C)Nc2nc3ccccc3n21 (stereo not given) returned TDP1 cell CPT inactive, TGFb SMAD3 inh inactive, TDP1 inh inactive, HepG2 viability inactive and TDP1 cell noCPT inactive.
Cn1nnnc1SCCCNCc1ccccc1OCc1ccccc1Cl was read as TDP1 cell CPT 5.2µM, TGFb SMAD3 inh inconclusive, TDP1 inh inactive, HepG2 viability inactive and TDP1 cell noCPT 4.6µM.
